Compound activity deposited in PubChem BioAssay by National Center for Advancing Translational Sciences (NCATS).
A selection: hits, their analogues and other compounds. The true share with any hit is near 3%.
ERK AVP inh = blocks ERK signaling stimulated by vasopressin | AID 995 | Potency, µM (doses to about 57.5 µM), inactives show at the top dose activity, negative = inhibition, most hits filed as inhibitors | 72,000 tested, 0.99% active | HEK293-V1b, vasopressin-stimulated pERK AlphaScreen; also: potency is read from the fitted curve at half-maximal effect; % is scaled to controls: 0 for no effect and ±100 for the full control effect; nearly all actives have a fitted effect of over 55% in size
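V1b-HEK293 cells; cpd 30 min 37C; 25 nM vasopressin 5 min; lyse 10 min; AlphaScreen beads 5 hr RT. Normalized to DMSO basal and 25 nM vasopressin; AC50 by Hill fit.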
GFP derepression = derepresses silenced GFP locus in mouse C127i cells. 68,000 tested, 0.09% active. mouse C127i GFP locus derepression, cytometry, 30 h. Potency, µM (highest dose often 46.1 µM), for the others: at the top dose GFP derepression (activation); also: % of control where 0% means no effect
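Murine C127i mammary cells carrying a silenced, stably integrated CMV-driven GFP reporter were treated with compound for 30 hours at 37 C. After PBS washes, GFP-positive cells were counted by laser-scanning microplate cytometry.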
Tau filament bind = tau filament binding; P10636; recombinant tau filaments, thioflavin S fluorescence, 15 h; filaments grown with octadecylsulfate alongside compound; Potency, µM (doses to about 57.1 µM), inactives show at the highest dose activity change, negative = inhibition; 71,000 tested, 2% active;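 also: potency is read from the fitted curve at half-maximal effect; % is scaled to controls: 0 for no effect and ±100 for the full control effect; actives lower thioflavin S fluorescence by blocking filaments or displacing dye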
Target sequence (P10636 whole entry, looked up): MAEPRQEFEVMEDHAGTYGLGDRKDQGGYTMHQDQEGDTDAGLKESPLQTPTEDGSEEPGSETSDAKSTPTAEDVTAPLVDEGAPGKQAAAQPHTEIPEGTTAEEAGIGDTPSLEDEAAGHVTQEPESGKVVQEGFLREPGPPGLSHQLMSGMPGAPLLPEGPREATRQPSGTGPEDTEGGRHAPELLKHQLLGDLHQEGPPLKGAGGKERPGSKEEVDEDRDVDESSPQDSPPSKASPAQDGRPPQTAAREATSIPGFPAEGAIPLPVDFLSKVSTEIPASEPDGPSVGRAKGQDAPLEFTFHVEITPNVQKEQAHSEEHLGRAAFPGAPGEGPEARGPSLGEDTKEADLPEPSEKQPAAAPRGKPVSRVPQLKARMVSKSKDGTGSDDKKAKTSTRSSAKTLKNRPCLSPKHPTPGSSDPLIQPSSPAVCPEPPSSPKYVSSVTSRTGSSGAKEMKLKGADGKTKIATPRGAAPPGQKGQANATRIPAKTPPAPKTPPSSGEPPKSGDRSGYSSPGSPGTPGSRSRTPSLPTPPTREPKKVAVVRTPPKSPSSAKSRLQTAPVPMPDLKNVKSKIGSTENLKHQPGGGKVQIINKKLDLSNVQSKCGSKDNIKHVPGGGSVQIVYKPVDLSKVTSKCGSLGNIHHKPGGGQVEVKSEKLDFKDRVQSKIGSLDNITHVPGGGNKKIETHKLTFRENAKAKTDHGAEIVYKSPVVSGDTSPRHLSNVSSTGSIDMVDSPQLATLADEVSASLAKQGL
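Tau 2 uM in ThS buffer dispensed; compound added; 60 uM ODS added (finals 1 uM tau, 30 uM ODS); 15 h 37 C; fluor ex450/em510.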
Ub-GFP proteasome = inhibits proteasome, raising ubiquitin-GFP reporter fluorescence. Ubiquitin-GFP reporter cells, proteasome inhibition, GFP fluorescence; response scale: untreated = 0%, 10 µM MG-132 = 100%. Potency, µM (doses to about 45.9 µM), for inactives: at the top dose activation (GFP accumulation), most hits filed as activators. 67,000 tested, under 10 active. AID 526; active = well fitted activation curve with a large enough effect, not every such curve was filed as active; inconclusive = small, poorly fitted or top-dose-only effect, or another doubt; inactive = no such curve, though single readings can be large or run the other way; also: potency is read from the fitted curve at half-maximal effect
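GFP accumulation read-out: laser plate cytometry counting ubiquitin(G76V)-GFP-expressing U2OS cells after 4 hr compound exposure at 37 °C. Titrations spanned 46 uM to 2.9 nM; 0% = basal, 100% = 10 uM MG-132; concentration-response curves fitted.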
Hsp90 Hop PPI = changes Hsp90-Hop TPR2A binding signal, up or down; Potency, µM (top dose mostly 57 µM), inactives show at the top dose activity change, negative = inhibition; AID 595; AlphaScreen TPR2A-His6 binding biotin-Hsp90 C-terminal peptide; 71,000 tested, 0.44% active; active = well fitted curve in either direction with a large enough effect; inconclusive = small, poorly fitted or top-dose-only effect, or another doubt; also: potency is read from the fitted curve at half-maximal effect; % is scaled to controls: 0 for no effect and ±100 for the full control effect
HBB splice mod = modulators of hemoglobin beta chain splicing. HBB splicing reporter cell assay, activation; EGFP reporter with mutant IVS2-654 intron; response scale: normalised to 500 nM splice-correcting PNA. Potency, µM (highest dose often 46.1 µM), without a hit: at the top dose activation, most hits filed as activators. 65,000 tested, 0.06% active; also: potency is read from the fitted curve at half-maximal effect; 0% is about no effect
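HeLa cells stably expressing EGFP interrupted by mutant beta-globin intron 2 (IVS2-654), 500/well in 2% FCS. Treated with compound for 2 days at 37C. Splicing correction scored as total well GFP intensity (488 nm excitation, 500-520 nm emission); 500 nM antisense PNA served as control.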
Active calls of the source: *; ? = inconclusive; · = not tested or not shown; [ ] = remark or other dose. Unless noted, calls follow the shape of the dose curve; as a rule, active = well fitted curve in the direction sought with a large enough effect; inconclusive = small, poorly fitted or top-dose-only effect, or another doubt; inactive = no such curve, though single readings can be large; an effect the other way counts as inactive or inconclusive.

SMILES | ERK AVP inh | GFP derepression | Tau filament bind | Ub-GFP proteasome | Hsp90 Hop PPI | HBB splice mod
O=c1c(-c2ccccc2)nc2cncnc2n1Cc1ccccc1 | ? | -0.4%[9.22 µM] | 20µM* | -4.0% | 2.7% | 3.7%
CCn1c(SCc2nc3ccccc3c(=O)[nH]2)nc2ccccc2c1=O | 7.94µM* | -2.9% | 3.0% | -5.8% | -3.5% | -0.9%
Cc1cnc(NC(=O)c2ccc(-c3nc4ccccc4s3)o2)s1 | 20µM* | 1.0% | ? | -5.2% | 13.3% | -1.3%
O=c1cc(Nc2ccc3c(c2)OCO3)[nH]c(=O)n1-c1ccc(Br)cc1 | -12.1% | -2.2% | 15.8µM* | -0.4% | -18.4% | -3.3%
CCOC(=O)CN1CC23C=CC(O2)C(C(=O)Nc2ccc(OC)cc2OC)C3C1=O (stereo unspecified) | -1.6% | 0.0% | -9.6% | -8.1% | -3.2% | -0.9%
Cc1ccc(-n2ncc3c(=O)n(CC(=O)N4CCCc5ccccc54)cnc32)cc1C | 25.1µM* | -2.6% | -1.4% | -6.5% | -0.4% | 0.1%
c1ccc(-c2ccc(-c3ccc(C4=NCCN4)cc3)o2)cc1 | 23.6%[11.5 µM] | 6.9%[9.22 µM] | -12.3%[11.4 µM] | -6.5%[9.17 µM] | -1.5%[11 µM] | -0.1%[9.22 µM]
C/C(=N/Nc1nc(C)cc(=O)[nH]1)C(=O)O | -2.3%[11.5 µM] | 0.0%[9.22 µM] | 6.2%[11.4 µM] | -4.3%[9.17 µM] | -5.6%[11 µM] | 1.8%[9.22 µM]
CCn1c(=N)c(C(=O)OC)cc2c(=O)n3ccccc3nc21 | -14.3% | 0.0% | 7.2% | 0.1% | -0.4% | -3.0%
COc1cccc([C@@H]2Oc3ccc(OC)cc3/C(=N/O[C@@H](C)CN3CCCCc4nc(C)c(C)cc43)[C@@H]2O)c1 | 10.4%[11.5 µM] | · | · | · | · | -1.8%[9.22 µM]
CC(C)n1c(=N)c(C(=O)NCCc2ccccc2)cc2c(=O)n3ccccc3nc21 | -3.9% | -1.0% | 3.16µM* | -1.3% | 2.2% | ·
COc1ccc(-c2nc(CSCC(=O)NCc3ccc4c(c3)OCO4)c(C)o2)cc1OC | 31.6µM* | · | -10.6% | -8.6% | -3.0%[2.3 µM] | -1.2%
Cc1cc2cc(CNC(=O)Nc3ccccc3)ccc2n1C | -20.8% | 0.0% | 20µM* | -7.1% | ? | 1.2%
O=c1c(-c2cccc(F)c2)nc2cncnc2n1Cc1ccc(F)cc1 | ? | -0.5%[9.22 µM] | -21.1% | 0.7% | -16.0% | -0.2%
CC(c1ccccc1)N1CC(C(=O)N2CCN(c3ccccc3)CC2)CC1=O (stereo unspecified) | 25.1µM* | -3.4% | -3.4% | 2.9% | -5.5% | -1.6%
Cc1ccc(N2CC(C(=O)N3CCN(c4ccccc4)CC3)CC2=O)cc1 (stereo unspecified) | -5.9% | -2.6% | 8.0% | 3.7% | -3.6% | -0.1%
Cc1cc(O)c(C(C)(C)C)cc1Sc1cc(C(C)(C)C)c(O)cc1C | ? | · | 20µM* | · | -5.7% | -0.7%
COc1cc2[nH]c3c(N4CCN(c5ccccn5)CC4)ncnc3c2cc1OC | 25.1µM* | 4.3% | 116.9% | 0.2% | -16.6% | -5.0%[57.5 µM]
O=C(O)c1cc2ccccc2c(S(=O)(=O)O)c1O | -15.6%[11.5 µM] | 0.0%[9.22 µM] | 15.8%[11.4 µM] | 5.8%[9.17 µM] | -5.0%[11 µM] | 1.0%[9.22 µM]
Cc1ccc2cc(C#N)c(N3CCCC3)nc2c1C | 26.8% | 0.3% | -28.9% | 4.2% | 1.2% | -0.6%
CC1=CC(=O)CC(C)(C)[C@@]1(O)/C=C\C(C)=C\C(=O)O | · | -4.7%[9.22 µM] | ? | 1.3% | -0.2% | ·
CCOC(=O)NCc1ccc2c(c1)cc(C)n2C | 28.0% | 4.1% | ? | -5.6% | -4.9% | -1.4%
N=c1c(C(=O)NCc2ccco2)cc2c(=O)n3ccccc3nc2n1Cc1ccc(Cl)cc1 | 5.8% | ? | 3.16µM* | 22.4% | 0.1% | -0.9%
Cc1nc2oc3c(NCc4ccccn4)ncnc3c2c2c1COC(C)(C)C2 | 25.1µM* | 0.0% | 33.8% | 1.8% | -20.9% | 1.3%[57.5 µM]
CCOc1cc(N2CCOCC2)c(OCC)cc1NC(=O)c1cc(-c2ccco2)nc2ccccc12 | ? | -2.1% | 10µM* | -8.3% | -17.0% | 0.7%
SMILES | ERK AVP inh | GFP derepression | Tau filament bind | Ub-GFP proteasome | Hsp90 Hop PPI | HBB splice mod
Cc1ccc2oc(-c3cccc(NC(=O)C4CCCO4)c3)nc2c1 (stereo unspecified) | -21.6% | -2.0% | 6.3% | 5.3% | 1.2% | -0.6%
CN[C@@H](CC(C)C)C(=O)N[C@@H]1C(=O)N[C@H](CC(N)=O)C(=O)N[C@H]2C(=O)N[C@H]3C(=O)N[C@H](C(=O)N[C@H](C(=O)O)c4cc(O)cc(O)c4-c4cc3ccc4O)[C@H](O)c3ccc(c(Cl)c3)Oc3cc2cc(c3O[C@@H]2O[C@@H](CO)[C@@H](O)[C@@H](O)[C@H]2O[C@H]2C[C@](C)(N)[C@H](O)[C@H](C)O2)Oc2ccc(cc2Cl)[C@@H]1O | -3.1% | 0.0% | -4.5% | 0.1% | -11.0% | -0.1%
NC(=O)c1cc(-c2ccccc2)sc1NC(=O)Cc1ccc(S(=O)(=O)N2CCOCC2)s1 | 2.6% | 4.2% | 7.94µM* | 0.0% | -13.7% | 0.7%
COC(=O)C1CCN(c2nc3ccccc3nc2C(C#N)C(=O)NCCc2ccccc2)CC1 (stereo unspecified) | · | 5.2%[20.6 µM] | · | · | · | ·
CCc1c(C)sc(NC(=O)c2cccs2)c1C(=O)OC(C)C | 106.2% | 0.0% | 10.5% | -6.2% | 25.1µM* | -0.6%
COCCn1c(=O)c(-c2ccc(Cl)cc2)nc2cnc(N3CCNCC3)nc21 | 10.5% | -0.5%[9.22 µM] | 77.2% | 6.0% | 4.5% | -1.6%
